Measured values published in PubChem BioAssay (EPA / NIEHS).
More than one record can exist for a structure, and the calls need not agree. The source made the active and inactive calls. Rule for the calls: active = hit-call score of the fitted dose curve at least 0.9, where 1 is the maximum; inactive = score below 0.9.

Experiments:
[1] = ATG_CMV_CIS: Attagene CIS-FACTORIAL HepG2 Assay for human CMV (Internal Marker) (AID 2282928); conditions: HepG2 CMV promoter reporter, transcription factor profiling; actives raise or lower the signal;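 note: endpoint acts as a background internal control marker rather than a target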
Summary of the method: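 Fluorescence intensity of RT-PCR-derived reporter fragments, resolved by capillary electrophoresis, gives the signal. HepG2 liver cells bearing transfected cis-element reporters were treated 24 h; activity in either direction was fit relative to DMSO-treated controls.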

[2] = ATG_DR4_LXR_CIS: Attagene CIS-FACTORIAL HepG2 Assay for human Liver X Receptor (LXR), DR4 submotif (AID 2282929); conditions: HepG2 Attagene DR4 cis-reporter, mRNA transcription; actives raise or lower the signal
Summary of the method: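 Transiently transfected HepG2 liver cells; cis-regulated reporters; 24 h dosing. RT-PCR plus CE read-out of reporter mRNA. DMSO baseline, bidirectional curve fitting.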

[3] = biological target: Aryl hydrocarbon receptor (Homo sapiens) (UniProt P35869); experiment: ATG_Ahr_CIS: Attagene CIS-FACTORIAL HepG2 Assay for human Aryl Hydrocarbon Receptor (Ahr) (AID 2282930); conditions: HepG2 AhR cis-factorial reporter transcription; actives raise or lower the signal
Sequence of Aryl hydrocarbon receptor (Homo sapiens) (P35869 whole entry, looked up): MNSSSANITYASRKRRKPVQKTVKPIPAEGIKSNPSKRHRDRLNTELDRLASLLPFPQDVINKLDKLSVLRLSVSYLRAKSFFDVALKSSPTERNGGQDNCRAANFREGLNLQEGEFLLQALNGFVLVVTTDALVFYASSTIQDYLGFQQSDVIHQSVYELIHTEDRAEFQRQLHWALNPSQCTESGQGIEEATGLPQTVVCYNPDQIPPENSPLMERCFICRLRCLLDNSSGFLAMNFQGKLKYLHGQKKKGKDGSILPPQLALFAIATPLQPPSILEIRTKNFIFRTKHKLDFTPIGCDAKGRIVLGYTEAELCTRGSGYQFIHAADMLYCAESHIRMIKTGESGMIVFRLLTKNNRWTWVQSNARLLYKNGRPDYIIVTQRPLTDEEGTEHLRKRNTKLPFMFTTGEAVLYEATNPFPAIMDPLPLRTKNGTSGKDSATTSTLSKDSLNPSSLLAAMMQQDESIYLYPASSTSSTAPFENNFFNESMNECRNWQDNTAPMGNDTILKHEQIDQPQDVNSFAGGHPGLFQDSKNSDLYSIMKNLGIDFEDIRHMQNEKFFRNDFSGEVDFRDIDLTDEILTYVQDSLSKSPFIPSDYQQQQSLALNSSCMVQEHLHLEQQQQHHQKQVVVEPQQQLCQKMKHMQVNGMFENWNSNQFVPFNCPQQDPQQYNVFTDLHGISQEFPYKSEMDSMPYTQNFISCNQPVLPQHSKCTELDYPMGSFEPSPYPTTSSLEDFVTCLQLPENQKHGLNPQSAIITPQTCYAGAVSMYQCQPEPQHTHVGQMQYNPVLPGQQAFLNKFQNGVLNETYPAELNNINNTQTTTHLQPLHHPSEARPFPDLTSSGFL
Summary of the method: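 Transient MRTU transfection of HepG2 → 24 h compound exposure → total RNA, oligo(dT) RT → PCR, 6-FAM extension, HpaI cut → CE fluorescence. DMSO = baseline; bidirectional curve fit.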

[4] = ATG_AP_1_CIS: Attagene CIS-FACTORIAL HepG2 Assay for human Activator Protein 1 (AP-1) (AID 2282931); conditions: HepG2 Attagene cis-factorial AP-1 reporter mRNA; actives raise or lower the signal
Summary of the method: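 We transfected HepG2 cells transiently with a set of cis-regulated reporter transcription units, dosed them for 24 h, and quantified reporter mRNA via RT-PCR and capillary electrophoresis, scoring gain or loss of signal relative to DMSO.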

[5] = ATG_AP_2_CIS: Attagene CIS-FACTORIAL HepG2 Assay for human Activator Protein 2 (AP-2) (AID 2282932); conditions: HepG2 AP-2 cis-reporter, Attagene transcription factor profiling; actives raise or lower the signal
Summary of the method: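 Transiently transfected HepG2 cells are exposed to chemical for 24 h. Reporter transcripts are then measured as fluorescence following RT-PCR and capillary separation, and gain- or loss-of-signal is fitted relative to DMSO.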

[6] = ATG_BRE_CIS: Attagene CIS-FACTORIAL HepG2 Assay for human Bone Morphogenetic Protein (BMP) Response Element (BRE) (AID 2282933); conditions: HepG2 BMP response element reporter, Attagene transcription factor profiling; actives raise or lower the signal
Summary of the method: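 After a 24 h chemical treatment, transiently transfected HepG2 cells were lysed for RNA; reporter transcripts were quantified by fluorescent RT-PCR and capillary electrophoresis, normalised to DMSO.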

[7] = biological target: Retinoic acid receptor alpha (Homo sapiens) (UniProt P10276); experiment: ATG_DR5_RAR_CIS: Attagene CIS-FACTORIAL HepG2 Assay for human Retinoic Acid Receptor Alpha (RARE), DR5 submotif (AID 2282934); conditions: HepG2 Attagene cis-factorial RARE DR5 reporter, mRNA; actives raise or lower the signal
Sequence of Retinoic acid receptor alpha (Homo sapiens) (P10276 whole entry, looked up): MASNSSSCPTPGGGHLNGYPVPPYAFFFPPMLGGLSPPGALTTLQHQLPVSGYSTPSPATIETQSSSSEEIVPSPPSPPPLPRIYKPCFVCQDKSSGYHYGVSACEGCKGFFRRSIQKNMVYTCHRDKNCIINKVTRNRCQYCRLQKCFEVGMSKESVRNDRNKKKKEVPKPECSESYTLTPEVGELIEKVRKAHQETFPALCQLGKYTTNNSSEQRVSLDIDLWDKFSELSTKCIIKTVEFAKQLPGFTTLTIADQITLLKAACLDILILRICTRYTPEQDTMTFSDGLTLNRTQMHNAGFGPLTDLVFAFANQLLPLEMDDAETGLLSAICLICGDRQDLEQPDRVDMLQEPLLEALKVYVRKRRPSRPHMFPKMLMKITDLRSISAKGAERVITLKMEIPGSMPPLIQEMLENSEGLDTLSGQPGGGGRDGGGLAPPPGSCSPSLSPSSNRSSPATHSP
Summary of the method: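 Transient MRTU transfection of HepG2; 24 h compound treatment; TriZol RNA, oligo(dT) RT, PCR, FAM labelling, capillary electrophoresis. Bidirectional fit vs DMSO. Endogenous TF activity at DR5 RARE.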

[8] = biological target: Transcription factor E2F1 (Homo sapiens) (UniProt Q01094); experiment: ATG_E2F_CIS: Attagene CIS-FACTORIAL HepG2 Assay for human E2F Transcription Factor 1 (AID 2282935); conditions: HepG2 Attagene cis-reporter, E2F reporter RNA transcripts; actives raise or lower the signal
Sequence of Transcription factor E2F1 (Homo sapiens) (Q01094 whole entry, looked up): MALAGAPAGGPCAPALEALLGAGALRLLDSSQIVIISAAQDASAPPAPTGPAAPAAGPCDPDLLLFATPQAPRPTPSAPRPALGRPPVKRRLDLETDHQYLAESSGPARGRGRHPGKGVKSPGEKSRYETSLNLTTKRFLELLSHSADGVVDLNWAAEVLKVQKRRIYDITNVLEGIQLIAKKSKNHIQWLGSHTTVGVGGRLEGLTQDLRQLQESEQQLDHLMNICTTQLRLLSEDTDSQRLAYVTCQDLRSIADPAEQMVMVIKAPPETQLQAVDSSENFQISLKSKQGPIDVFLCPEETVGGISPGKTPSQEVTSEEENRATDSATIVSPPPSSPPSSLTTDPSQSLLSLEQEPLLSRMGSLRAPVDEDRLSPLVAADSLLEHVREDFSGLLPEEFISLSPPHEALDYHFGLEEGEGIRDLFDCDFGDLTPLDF
Summary of the method: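 Fluorescent RT-PCR products, digested with HpaI for 2 h at 37 C, are separated by capillary electrophoresis. Source RNA comes from transfected HepG2 cultures treated for 24 h.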

[9] = ATG_E_Box_CIS: Attagene CIS-FACTORIAL HepG2 Assay for human Enhancer Box (E-box) (AID 2282936); conditions: HepG2 E-box cis-reporter transcription, actives raise or lower the signal
Summary of the method: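 Fluorescent reporter fragments separated by capillary electrophoresis gave the signal; mRNA came from HepG2 cells transfected with cis-element reporters and treated 24 h. Curves fitted bidirectionally relative to DMSO controls.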

[10] = ATG_M_61_CIS: Attagene CIS-FACTORIAL HepG2 Assay for M61 Transcription Factor (Internal Marker) (AID 2282937); conditions: HepG2 Attagene CIS-FACTORIAL M61 internal marker reporter; actives raise or lower the signal
Summary of the method: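 Multiplexed reporter mRNA assay, HepG2 human hepatoma cells, 24 h treatment. Signal: FAM-labelled, HpaI-digested RT-PCR fragments by CE. Fit: bidirectional, baseline DMSO.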

[11] = ATG_EGR_CIS: Attagene CIS-FACTORIAL HepG2 Assay for human Early Growth Response 1 (EGR1) (AID 2282938); conditions: HepG2 Attagene CIS-FACTORIAL EGR reporter mRNA; actives raise or lower the signal
Summary of the method: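 Multiplexed cis-reporter system in human hepatoma HepG2 cells, transiently transfected. Cells are dosed for 24 h; reporter transcripts are amplified, fluorescently tagged and sized by capillary electrophoresis, with DMSO as negative control.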

[12] = ATG_M_19_CIS: Attagene CIS-FACTORIAL HepG2 Assay for M19 Transcription Factor (Internal Marker) (AID 2282939); conditions: HepG2 Attagene CIS-FACTORIAL M19 internal marker reporter; actives raise or lower the signal
Summary of the method: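 In this multiplexed cell assay, transiently transfected HepG2 reporter units report endogenous transcription-factor activity; after 24 hours of treatment, labelled reporter cDNA fragments are quantified by capillary electrophoresis and fitted bidirectionally against DMSO.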

[13] = ATG_ERE_CIS: Attagene CIS-FACTORIAL HepG2 Assay for Estrogen Response Element (ERE) (AID 2282940); conditions: HepG2 ERE cis-reporter, Attagene RNA transcript; actives raise or lower the signal
Summary of the method: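 Measuring endogenous transcription factor output, the assay doses transfected HepG2 cells for 24 hours and quantifies reporter transcripts by fluorescent RT-PCR and capillary electrophoresis, with DMSO as baseline.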

[14] = ATG_Ets_CIS: Attagene CIS-FACTORIAL HepG2 Assay for human Erythroblast Transformation Specific (ETS) (AID 2282941); conditions: HepG2 ETS cis-reporter transcription, actives raise or lower the signal
Summary of the method: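 Multiplexed reporter transcript profiling: HepG2, 24 h treatment, total RNA to cDNA, PCR, 6-FAM labelling, HpaI cut, capillary electrophoresis. Gain- or loss-of-signal fitted against DMSO.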

[15] = biological target: Hepatocyte nuclear factor 3-beta (Homo sapiens) (UniProt Q9Y261); experiment: ATG_FoxA2_CIS: Attagene CIS-FACTORIAL HepG2 Assay for human Forkhead box A2 (FOXA2) (AID 2282942); conditions: HepG2 cis-reporter transcription factor activity, 24 h; actives raise or lower the signal
Sequence of Hepatocyte nuclear factor 3-beta (Homo sapiens) (Q9Y261 whole entry, looked up): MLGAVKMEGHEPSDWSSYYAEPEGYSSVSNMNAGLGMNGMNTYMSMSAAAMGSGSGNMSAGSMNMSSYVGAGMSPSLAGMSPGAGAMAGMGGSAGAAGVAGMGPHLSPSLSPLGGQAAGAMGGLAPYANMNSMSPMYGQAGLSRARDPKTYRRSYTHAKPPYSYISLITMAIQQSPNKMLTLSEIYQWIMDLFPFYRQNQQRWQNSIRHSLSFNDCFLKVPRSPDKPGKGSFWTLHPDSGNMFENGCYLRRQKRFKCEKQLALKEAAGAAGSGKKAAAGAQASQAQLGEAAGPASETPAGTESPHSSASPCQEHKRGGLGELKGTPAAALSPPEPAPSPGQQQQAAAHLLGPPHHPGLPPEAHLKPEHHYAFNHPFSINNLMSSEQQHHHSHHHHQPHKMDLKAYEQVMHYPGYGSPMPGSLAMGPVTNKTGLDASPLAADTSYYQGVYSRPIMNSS
Summary of the method: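 Multiplexed cis-element reporter assay in transiently transfected HepG2. Twenty-four hours post-dosing, RNA was reverse-transcribed, amplified, FAM-labelled, HpaI-digested and separated by CE. Activity gain or loss relative to DMSO.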

[16] = ATG_FoxO_CIS: Attagene CIS-FACTORIAL HepG2 Assay for human Forkhead box O (FoxO) (AID 2282943); conditions: HepG2 Attagene cis-reporter, FoxO element, mRNA; actives raise or lower the signal
Summary of the method: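 HepG2, transient MRTU transfection (cis element, endogenous TFs). Dose 24 h. TriZol RNA → oligo(dT) RT → PCR → 6-FAM primer extension → HpaI cut → CE. Gain/loss vs DMSO.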

[17] = ATG_GATA_CIS: Attagene CIS-FACTORIAL HepG2 Assay for human GATA Binding Protein (AID 2282944); conditions: HepG2 GATA cis-element reporter, Attagene multiplex mRNA; actives raise or lower the signal
Summary of the method: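 Measures endogenous transcription factor-driven reporter mRNA in HepG2 cells transiently carrying cis-regulated constructs. 24 h dosing; RNA via oligo(dT) reverse transcription, PCR, HpaI digestion, capillary electrophoresis; fitted relative to DMSO.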

[18] = ATG_GLI_CIS: Attagene CIS-FACTORIAL HepG2 Assay for human Zinc Finger Protein GLI1 (AID 2282945); conditions: HepG2, Attagene cis-factorial reporter mRNA, GLI element; actives raise or lower the signal
Summary of the method: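 Bidirectional curve fits relative to DMSO, using reporter mRNA levels from RT-PCR plus capillary electrophoresis. Cells were HepG2 transiently carrying cis-regulated reporter constructs, harvested 24 h after dosing.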

[19] = ATG_GRE_CIS: Attagene CIS-FACTORIAL HepG2 Assay for human Glucocorticoid Response Elements (GRE) (AID 2282947); conditions: HepG2 GRE cis-reporter, Attagene multiplex mRNA; actives raise or lower the signal
Summary of the method: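 Multiplexed cis-reporter mRNA induction, HepG2, 24 h post-dose. RT-PCR, FAM-labelled, HpaI-digested amplicons by CE. Bidirectional fit vs DMSO.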

[20] = biological target: Bile acid receptor (Homo sapiens) (UniProt Q96RI1); experiment: ATG_IR1_CIS: Attagene CIS-FACTORIAL HepG2 Assay for human Nuclear Receptor Subfamily 1 Group H Member 4 (NR1H4), IR1 submotif (AID 2282946); conditions: IR1 reporter transcription, actives raise or lower the signal
Sequence of Bile acid receptor (Homo sapiens) (Q96RI1 whole entry, looked up): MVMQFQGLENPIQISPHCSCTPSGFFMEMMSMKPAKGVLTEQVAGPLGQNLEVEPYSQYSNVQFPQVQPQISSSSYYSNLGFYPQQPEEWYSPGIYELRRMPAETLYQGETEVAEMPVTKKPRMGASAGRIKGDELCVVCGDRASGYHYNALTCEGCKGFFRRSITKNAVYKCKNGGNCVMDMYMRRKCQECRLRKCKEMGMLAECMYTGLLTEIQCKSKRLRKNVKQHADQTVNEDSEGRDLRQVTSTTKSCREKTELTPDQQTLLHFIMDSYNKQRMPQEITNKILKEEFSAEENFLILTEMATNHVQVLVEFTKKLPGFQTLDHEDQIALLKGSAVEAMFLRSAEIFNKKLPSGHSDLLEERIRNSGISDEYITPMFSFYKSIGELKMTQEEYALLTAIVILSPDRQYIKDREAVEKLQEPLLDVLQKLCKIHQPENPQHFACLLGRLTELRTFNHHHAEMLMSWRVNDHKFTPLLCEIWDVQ
Summary of the method: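 HepG2 cells transiently transfected with multiplexed cis-element reporter units read endogenous transcription factor activity. After 24 h compound exposure, reporter mRNA was quantified by RT-PCR, fluorescent labelling, HpaI digestion and capillary electrophoresis; bidirectional fitting versus DMSO baseline.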

Measured: AC50

CCN(CCO)CCO
not listed: [20]
inactive: all other assays above

CC(C)(COCC1CO1)COCC1CO1 (configuration not stated)
not listed: [20]
inactive: all other assays above

CN(C)CCN(C)C
not listed: [19]
inactive: all other assays above

O=S1(=O)OC(c2cc(Br)c(O)c(Br)c2)(c2cc(Br)c(O)c(Br)c2)c2ccccc21
active: [3] 26 µM
inactive: all other assays above

Cc1cc(SCc2sc(-c3ccc(C(F)(F)F)c(F)c3)nc2C)ccc1OCC(=O)O
active: [2] 23.8 µM | [5] 51.2 µM | [11] 26.3 µM
inactive: all other assays above

N#Cc1ccncc1
not listed: [19] | [20]
inactive: all other assays above

CCCCCCCCCCCCOS(=O)(=O)O
inactive: [1] | [2] | [4] | [5] | [6] | [8] | [9] | [10] | [12] | [14] | [16] | [17] | [18] | [19]
active: [2] 49.3 µM

Cc1ccccc1OP(=O)(Oc1ccccc1C)Oc1ccccc1C
active: [2] 13.9 µM | [4] 17.5 µM | [8] 69.7 µM | [13] 3.04 µM
inactive: all other assays above

BrCCCCBr
not listed: [19] | [20]
inactive: all other assays above

Nc1nc(=S)[nH][nH]1
not listed: [19] | [20]
inactive: all other assays above

O=S(=O)(F)C(F)(F)C(F)(F)C(F)(F)C(F)(F)F
inactive: all assays above

C[C@H]1C(=O)O[C@@H]2CCN3CC=C(COC(=O)[C@](C)(O)[C@]1(C)O)[C@H]23
inactive: all assays above

O=C(CCl)NCO
not listed: [19] | [20]
inactive: all other assays above

CCOP(=O)(OCC)SCCSCC
not listed: [19] | [20]
inactive: all other assays above
